Several values for one entry are separate records, joined by “and”; a condition that tells them apart may be missing. Identical values can stand only once. Inconclusive results are not listed. Activity calls are given as the source filed them. How the source made its calls: active means hit-call score of the fitted dose curve at least 0.9, where 1 is the maximum; inconclusive means response in the unintended direction; inactive means score below 0.9.

Sequence of human Dopamine Transporter (DAT), SLC6A3 (gene 6531) (Q01959 whole entry, looked up): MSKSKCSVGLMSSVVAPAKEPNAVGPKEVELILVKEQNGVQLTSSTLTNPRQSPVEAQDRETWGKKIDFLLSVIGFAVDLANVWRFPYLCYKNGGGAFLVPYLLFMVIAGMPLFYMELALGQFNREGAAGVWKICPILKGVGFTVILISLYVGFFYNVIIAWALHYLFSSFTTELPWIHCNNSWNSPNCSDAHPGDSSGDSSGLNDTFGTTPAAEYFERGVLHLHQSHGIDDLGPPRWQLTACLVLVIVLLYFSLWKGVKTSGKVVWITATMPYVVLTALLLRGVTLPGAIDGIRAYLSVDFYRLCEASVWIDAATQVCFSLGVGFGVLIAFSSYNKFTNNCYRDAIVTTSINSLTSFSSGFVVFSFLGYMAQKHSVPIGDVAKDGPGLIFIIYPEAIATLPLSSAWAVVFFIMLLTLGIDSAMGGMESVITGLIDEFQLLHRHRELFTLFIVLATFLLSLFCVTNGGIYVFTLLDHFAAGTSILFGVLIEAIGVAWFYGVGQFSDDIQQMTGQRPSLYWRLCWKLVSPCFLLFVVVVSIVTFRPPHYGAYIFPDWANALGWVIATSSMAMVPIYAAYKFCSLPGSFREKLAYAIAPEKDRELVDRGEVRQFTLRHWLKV

This test concerns the target human Dopamine Transporter (DAT), SLC6A3 (gene 6531) (UniProt Q01959). The experiment in a line: NVS_TR_hDAT: NovaScreen (NVS) Transporter Assay for human Dopamine Transporter (DAT) (AID 2283374). As for the experimental part: NVS_TR_hDAT is a biochemical, single-readout assay that uses extracted gene-proteins in a cell-free assay. Measurements were taken 1 hour after chemical dosing in a 96-well plate.NVS_TR_hDAT is one of one assay component(s) measured or calculated from the NVS_TR_hDAT assay. It is designed to make measurements of radioligand binding, a form of binding reporter, as detected with scintillation counting signals by Filter-based radiodetection technology.Data from the assay component NVS_TR_hDAT was analyzed into 1 assay endpoint. This assay endpoint, NVS_TR_hDAT, was analyzed in the positive analysis fitting direction relative to DMSO as the negative control and baseline of activity. Using a type of binding reporter, loss-of-signal activity can be used to understand changes in the binding as they relate to the gene SLC6A3. Furthermore, this assay endpoint can be referred to as a primary readout, because the performed assay has only produced 1 assay endpoint. To generalize the intended target to other relatable targets, this assay endpoint is annotated to the transporter intended target family, where the subfamily is neurotransmitter transporter.
Binding assays used specific radioligands (tritiated, iodinated) with non-radioactive competitive displacement ligands in agonist or antagonist protocols (as indicated) and various reference compounds and inhibitors to titrate specific binding to receptors and transporters. Most enzyme assays (CYPs, kinases, phosphatases, proteases, HDACs) used recombinant protein and specific substrates (fluorescence mostly, some colorimetric and radioactive) and inhibitors, followed by a biochemical separation of substrate and product. All assays for the biochemical HTS were initially run in duplicate at a single concentration (10 uM for CYP450 assays and 25 uM for all others). […] Each assay was run with positive and negative controls, and concurrent controls on every plate. The follow-up (secondary) screen tested active chemical-pairs in concentration series, as well as a few additional assays not tested in the primary screen, some selected negative inactives, and several cases re-run in the concentration series for confirmatory purposes.
As to `CC(C)CCCCCCc1ccc(O)cc1`, the AC50 is 8.36 µM (active).

On to `CCOC(=O)NCCOc1ccc(Oc2ccccc2)cc1`, for which the AC50 is 3.08 µM (active).

In the case of `Cc1nn(C)c(Oc2ccccc2)c1C=NOCc1ccc(C(=O)OC(C)(C)C)cc1`, the outcome was inactive.

As for `Oc1ccc(C(c2ccc(O)cc2)C(Cl)(Cl)Cl)cc1`, the AC50 was 0.446 µM (active).

On to `N#CSCSc1nc2ccccc2s1`, for which the AC50 is 13.7 µM (active) and 3.9 µM (active).

`CCCCCCC(C)OC(=O)COc1nc(F)c(Cl)c(N)c1Cl` (stereo not drawn): the outcome was inactive.

Regarding `CCCCOCCOCCOCc1cc2c(cc1CCC)OCO2`, the half-maximal activity concentration (AC50) was 35.7 µM (active).

Regarding `C#CCOC(=O)[C@@H](C)Oc1ccc(Oc2ncc(Cl)cc2F)cc1`, the AC50 was 7.24 µM (active).

`c1ccc(Nc2ccccc2)cc1`: the AC50 is 4.96 µM (active).

For the compound `CCN(Cc1c(F)cccc1Cl)c1c([N+](=O)[O-])cc(C(F)(F)F)cc1[N+](=O)[O-]`, the compound was classed as inactive.

With `CCOC(=O)C(C)Oc1ccc(Oc2cnc3cc(Cl)ccc3n2)cc1` (stereo not drawn), the result was inactive.

With `CC(C)(C)[C@@H](O)[C@@H](Cc1ccc(Cl)cc1)n1cncn1`, the AC50 was 2.39 µM (active).

In the case of `CC(C)(c1ccc(O)cc1)c1ccc(O)cc1`, the concentration at half-maximal activity (AC50) was 8.34 µM (active) [middle of 4 runs].

A word on the AC50: it is the concentration giving half of the maximal activity seen.

Source of the values: PubChem BioAssay (EPA / NIEHS).
